# Test results from ChEMBL document CHEMBL3988442, “University of Dundee, Small-Polar-MMV Screening Library” (2021).
# Hit rate of the full screen: of about 66,000 compounds, about 960 (1.5%) showed an effect of 50% or more. What follows is part of a selection rich in strong results, with near analogues and random picks from the rest.
# System: Trypanosoma brucei
# Assay: Trypanosoma brucei 72 hour study
# Format: functional, organism-based
# Parameters: scale not given: in the data most compounds retested in dose-response had high values
structure (smiles),measurement,setting,value
CN(C)[C@@H]1CCN(S(=O)(=O)C2CC2)[C@H]1Cc1ccccc1.O=C(O)C(F)(F)F,Percent Effect,"30.3 µM, […]",-33.03%
O=C1CCNc2ncc(-c3ccccc3Cl)cc2CN1C1CC1,Percent Effect,"30.3 µM, […]",10.61%
Cl.O=C(NCc1ccc(Cl)cc1)C1=NOC2(CCNC2)C1 (stereo unspecified),Percent Effect,"30 µM, 30.03 µM",4.958%
Cc1ccc(NC(=O)Nc2c[nH]c(=O)[nH]c2=O)c(C)c1,Percent Effect,"30 µM, 30.03 µM",-29.58%
Cc1cc(CN2CCC3(CC2)COC(COCC2CC2)C3)no1.O=C(O)C(F)(F)F (stereo unspecified),Percent Effect,"30.3 µM, […]",4.372%
Cc1cncc(CN2C[C@@H](O)[C@H](Oc3ccccc3)C2)c1,Percent Effect,"30.3 µM, […]",6.651%
c1ccc(-c2cc(CN3C[C@@H]4CC[C@H](C3)N(CC3CC3)C4)on2)cc1,Percent Effect,"30 µM, 30.03 µM",-36.61%
c1ccc(-c2cc(CN3C[C@@H]4CC[C@H](C3)N(CC3CCC3)C4)on2)cc1,Percent Effect,"30 µM, 30.03 µM",58.21%
c1ccc(-c2nnc(CN3C[C@@H]4CC[C@H](C3)N(CC3CCC3)C4)o2)cc1,Percent Effect,"30 µM, 30.03 µM",-46.57%
O=C(O)C(F)(F)F.O=C(O)C(F)(F)F.O=C(c1n[nH]c2c1CN(C1CCOCC1)CC2)N1CCCC1,Percent Effect,"30.3 µM, […]",-4.414%
CCOc1ccc(N(C)Cc2nnc(C3CC3)o2)cc1,Percent Effect,"30.3 µM, […]",-683%
CCOc1ccc(N(C)Cc2nc(C)c(C)o2)cc1,Percent Effect,"30.3 µM, […]",96.05%
CCOc1ccc(N(C)Cc2nnc(C)o2)cc1,Percent Effect,"30.3 µM, […]",-136.8%
CCn1ncc2c1C(COC)N(C(=O)CCc1ccccc1)CC2.O=C(O)C(F)(F)F (stereo unspecified),Percent Effect,"30.3 µM, […]",-62.76%
COC[C@@]12CC[C@@H](N3CCOCC3)C[C@H]1CCN(c1ncccc1F)C2,Percent Effect,"30.3 µM, […]",8.261%
COC[C@@]12CC[C@@H](N3CCOCC3)C[C@H]1CCN(c1ncccc1Cl)C2,Percent Effect,"30 µM, 30.03 µM",81.93%
COC[C@@]12CC[C@@H](N3CCOCC3)C[C@H]1CCN(c1ncccc1C)C2,Percent Effect,"30.3 µM, […]",-4.564%
Cl.Cl.O=C(CN1CCN(CC(O)C2CC2)CC1)NCc1ccccc1 (stereo unspecified),Percent Effect,"30.3 µM, […]",-20.63%
Cn1ccc(CN2CCCC23CCN(Cc2cccc(F)c2)CC3)n1.O=C(O)C(F)(F)F.O=C(O)C(F)(F)F,Percent Effect,"30.3 µM, […]",-80.78%
CCc1cc(C(F)(F)F)c2c(C3CCN(C(=O)COC)CC3)noc2n1,Percent Effect,"30.3 µM, […]",11.66%
O=C(N[C@@H]1CN(CCc2ccc(F)cc2)C[C@H]1O)c1cscn1,Percent Effect,"30.3 µM, […]",8.587%
O=C(O)C(F)(F)F.O=C(O)C(F)(F)F.O=C(c1cccnc1)N1CCn2cc(CN3CCCC3)nc2C1,Percent Effect,"30.3 µM, […]",-57.28%
O=C(NCCCNc1ccc(C(F)(F)F)cn1)c1ccccc1,Percent Effect,10 µM,-30.72%
N#Cc1ccc(C(=O)NCCCNc2ccc(C(F)(F)F)cn2)cc1,Percent Effect,"30 µM, 30.03 µM",0.4176%
N#CC1(C(=O)NCCCNc2ccc(C(F)(F)F)cn2)CCCC1,Percent Effect,"30 µM, 30.03 µM",104.7%
CCCN1C(=O)[C@H]2CC[C@@H]1CN(S(=O)(=O)c1cccc(Cl)c1)C2,Percent Effect,"30.3 µM, […]",-12.81%
Cc1cccc(CN2CCc3onc(CO)c3C2)n1.O=C(O)C(F)(F)F,Percent Effect,"30.3 µM, […]",-52.13%
O=C(O)C(F)(F)F.O=C(O)C(F)(F)F.c1cncc(OCc2noc3c2CN(Cc2ccsc2)CC3)c1,Percent Effect,"30 µM, 30.03 µM",-15.24%
O=C(Nc1ccc(Cl)cc1)c1nn(C2CCS(=O)(=O)C2)c2c1CCCC2 (stereo unspecified),Percent Effect,"30 µM, 30.03 µM",-43.99%
O=C(Nc1ccccc1)c1nn(C2CCS(=O)(=O)C2)c2c1CCCC2 (stereo unspecified),Percent Effect,"30 µM, 30.03 µM",23.09%
O=C(Nc1cccc(Cl)c1)c1nn(C2CCS(=O)(=O)C2)c2c1CCCC2 (stereo unspecified),Percent Effect,"30 µM, 30.03 µM",73.39%
Cc1[nH]c2ccc(CNc3cc(C#N)ccn3)cc2c1C,Percent Effect,"30 µM, 30.03 µM",39.43%
COCC(C)NCc1ccc2[nH]c(C)c(C)c2c1 (stereo unspecified),Percent Effect,"30 µM, 30.03 µM",2.897%
COC(=O)C(C)NCc1ccc2[nH]c(C)c(C)c2c1 (stereo unspecified),Percent Effect,"30 µM, 30.03 µM",-35.15%
CSCC(C)NCc1ccc2[nH]c(C)c(C)c2c1 (stereo unspecified),Percent Effect,"30 µM, 30.03 µM",-11.75%
Cc1[nH]c2ccc(CNc3cc(C(=O)NC(C)C)ccn3)cc2c1C,Percent Effect,"30 µM, 30.03 µM",50.33%
Cc1[nH]c2ccc(CNc3cc(C(N)=O)ccn3)cc2c1C,Percent Effect,"30 µM, 30.03 µM",60.58%
NC[C@H]1CC[C@H](C(NC(=O)CC2CCCCC2)c2ccccn2)CC1 (stereo partly specified),Percent Effect,"30.3 µM, […]",-8.457%
COc1cnc(C2(O)CCN(C(=O)c3ccccn3)CC2)c(OC)n1,Percent Effect,"30.3 µM, […]",-9.61%
COc1c(CNCCNC(=O)c2cccc(C)c2)c(C)nn1C.Cl,Percent Effect,"30.3 µM, […]",0.1013%
O=C(NCC1CC1)[C@H]1C[C@@H]2CN(C(=O)NCc3ccccc3)C[C@H]1O2,Percent Effect,"30 µM, 30.03 µM",46.62%
COc1cccc(-c2n[nH]cc2CNC2CCN(C(C)C)CC2)c1.Cl,Percent Effect,"30 µM, 30.03 µM",-15.13%
COc1c(CNC2CCOc3ccccc32)c(C(C)C)nn1C (stereo unspecified),Percent Effect,"30 µM, 30.03 µM",25.19%
CC(C)c1nn(C)c(N(C)C)c1CNC1CCOc2ccccc21 (stereo unspecified),Percent Effect,"30 µM, 30.03 µM",-51.78%
CC(C)c1nn(C)c(Cl)c1CNC1CCOc2ccccc21.Cl (stereo unspecified),Percent Effect,"30 µM, 30.03 µM",55.88%
CN1CC(=O)N(c2cccc(F)c2)CC12CCN(CC1CCOCC1)C2.O=C(O)C(F)(F)F.O=C(O)C(F)(F)F (stereo unspecified),Percent Effect,"30 µM, 30.03 µM",9.991%
COc1ccc(C2=Nn3c(CN)nnc3-c3ccccc3C2)cc1,Percent Effect,"30 µM, 30.03 µM",2.28%
COc1ncccc1C(=O)N1CCCC(n2ccnc2C)C1 (stereo unspecified),Percent Effect,"30.3 µM, […]",-7.34%
Cc1ccoc1C(=O)NC1CCN(Cc2ccccc2F)CC1,Percent Effect,10 µM,-23.23%
same,Percent Effect,"30.3 µM, […]",4.829%
Cc1ccoc1C(=O)NC1CCN(Cc2cccc3ccccc23)CC1,Percent Effect,10 µM,-9.27%
same,Percent Effect,"30.3 µM, […]",57.41%
O=C(NC1CCN(Cc2cccc3c2OCCO3)CC1)c1cccs1,Percent Effect,10 µM,10.83%
same,Percent Effect,"30.3 µM, […]",7.019%
CC(C)C(=O)NC1CCN(Cc2cccc3c2OCCO3)CC1,Percent Effect,"30 µM, 30.03 µM",-15.03%
Cc1ccoc1C(=O)NC1CCN(Cc2ccccc2C#N)CC1,Percent Effect,10 µM,15.78%
same,Percent Effect,"30.3 µM, […]",-0.9403%
Cc1ccc(C(=O)NC2CCN(Cc3cccc4c3OCCO4)CC2)s1,Percent Effect,10 µM,-2.683%
same,Percent Effect,"30.3 µM, […]",68.24%
O=C(O)C(F)(F)F.O=C(c1ccc(F)cc1)N1CCC2(CCN(Cc3ccccn3)C2=O)C1 (stereo unspecified),Percent Effect,"30 µM, 30.03 µM",-50.24%
Cc1csc2ncc(-c3ccnc(N4CCC[C@H](C(N)=O)C4)n3)c(=O)n12,Percent Effect,"30.3 µM, […]",-8.345%
CCN(CC)Cc1cn2c(n1)CN(C1CCOC1)CC2.O=C(O)C(F)(F)F.O=C(O)C(F)(F)F (stereo unspecified),Percent Effect,"30.3 µM, […]",-56.79%
Cc1ccccc1C(N)c1ccncc1.Cl (stereo unspecified),Percent Effect,"30.3 µM, […]",-1.36%
CCOc1c(F)cccc1C(=O)N(CC)C(C)c1cccnc1 (stereo unspecified),Percent Effect,"30.3 µM, […]",6.068%
CCOc1c(F)cccc1C(=O)N(CC)C(C)c1ccncc1 (stereo unspecified),Percent Effect,"30.3 µM, […]",3.975%
CCOc1c(F)cccc1C(=O)N(c1cccnc1)C(C)C,Percent Effect,"30.3 µM, […]",99.6%
Cc1cc(C(=O)N2CCC3(CC2)C(=O)N(C)CCN3CC(C)C)c(C)o1.O=C(O)C(F)(F)F,Percent Effect,"30.3 µM, […]",2.031%
CCOC(=O)[C@]12CCCN(Cc3cccs3)C[C@H]1CN(C(C)C)C2.O=C(O)C(F)(F)F.O=C(O)C(F)(F)F,Percent Effect,"30.3 µM, […]",-11.59%
Cc1cc(=O)n2nc(Oc3ccc(F)c(F)c3)sc2n1,Percent Effect,"30 µM, 30.03 µM",-14.16%
Cc1cc(=O)n2nc(Oc3ccc(C#N)cc3Cl)sc2n1,Percent Effect,"30 µM, 30.03 µM",98.96%
Cc1cc(=O)n2nc(Oc3cccc(I)c3)sc2n1,Percent Effect,"30 µM, 30.03 µM",99.1%
Cc1cc(=O)n2nc(Oc3ccc(Cl)c(C)c3)sc2n1,Percent Effect,"30 µM, 30.03 µM",-32.75%
Cc1cc(=O)n2nc(Oc3cccc(C(N)=O)c3)sc2n1,Percent Effect,"30 µM, 30.03 µM",-16.62%
Cc1cc(=O)n2nc(Oc3cc(Cl)cc(Cl)c3)sc2n1,Percent Effect,"30 µM, 30.03 µM",-23.2%
CN1CCCCCC1C(=O)N1CCN(c2ccccc2C#N)CC1 (stereo unspecified),Percent Effect,"30 µM, 30.03 µM",14.65%
COc1ncccc1CNC(=O)NCc1ccco1,Percent Effect,10 µM,-3.742%
same,Percent Effect,"30.3 µM, […]",11.99%
Cc1ccc(CN2CC[C@H]3[C@H](CC(Cn4cccn4)N3C)C2)s1.O=C(O)C(F)(F)F.O=C(O)C(F)(F)F.O=C(O)C(F)(F)F (stereo partly specified),Percent Effect,"30.3 µM, […]",2.612%
O=C(CC1CC1)N1CC[C@@H]2[C@H](CC1)N(Cc1cccnc1)CCS2(=O)=O.O=C(O)C(F)(F)F.O=C(O)C(F)(F)F,Percent Effect,"30.3 µM, […]",-63.96%
Cc1cccc(OC2CCN(c3nccnc3C#N)CC2)n1,Percent Effect,"30.3 µM, […]",-52.89%
Cc1cccc(OC2CCN(c3ncc(C#N)cc3Cl)CC2)n1,Percent Effect,"30.3 µM, […]",2.665%
Cc1cccc(OC2CCN(c3ccc(C#N)cn3)CC2)n1,Percent Effect,"30.3 µM, […]",86.54%
CCn1cc(NS(=O)(=O)c2ccc(Br)s2)c(C(N)=O)n1,Percent Effect,"30 µM, 30.03 µM",-24.98%
O=C(Nc1cnccn1)[C@H]1CC[C@@H]2[C@@H](CCN2Cc2ccoc2)O1.O=C(O)C(F)(F)F,Percent Effect,"30.3 µM, […]",-117.8%
COc1cc(F)ccc1N(C)Cc1cccnc1,Percent Effect,"30 µM, 30.03 µM",-106.7%
COc1cc(F)ccc1N(C)Cc1ccncc1,Percent Effect,"30 µM, 30.03 µM",-66.27%
COc1cc(F)ccc1N(C)Cc1ccccn1,Percent Effect,"30 µM, 30.03 µM",73.53%
Cc1c(-c2cccs2)nn2c(O)c3c(nc12)CN(C(=O)C1CC1)C3,Percent Effect,"30.3 µM, […]",9.41%
Cc1ccc(N2CCN(C(=O)CCc3n[nH]c(C)c3C)CC2=O)cc1,Percent Effect,"30 µM, 30.03 µM",-42.04%
CS(=O)(=O)N1C[C@@H]2CC[C@H](C1)N(Cc1ccc3nsnc3c1)C2,Percent Effect,"30 µM, 30.03 µM",-23.46%
CN(C)S(=O)(=O)N1C[C@@H]2CC[C@H](C1)N(Cc1ccc(F)c(F)c1)C2,Percent Effect,"30 µM, 30.03 µM",-42.84%
CC(=O)c1cc(CN2C[C@H]3CC[C@@H]2CN(S(C)(=O)=O)C3)cs1,Percent Effect,"30 µM, 30.03 µM",91.04%
CC(=O)c1cc(CN2C[C@H]3CC[C@@H]2CN(S(=O)(=O)N(C)C)C3)cs1,Percent Effect,"30 µM, 30.03 µM",79.15%
CS(=O)(=O)N1C[C@@H]2CC[C@H](C1)N(Cc1ccsc1)C2,Percent Effect,"30 µM, 30.03 µM",-69.04%
CN(C)S(=O)(=O)N1C[C@@H]2CC[C@H](C1)N(Cc1ccc3nsnc3c1)C2,Percent Effect,"30 µM, 30.03 µM",2.112%
CC(C)(C)C(CCO)NC(=O)Nc1ccncc1 (stereo unspecified),Percent Effect,"30.3 µM, […]",-3.299%
